The entries come from a sample that favours hits as a whole.
nsP2pro primary: CHIKV nsP2 protease inhibition, primary qHTS; Q8JUX6; FRET peptide cleavage, nsP2pro, fluorescence 1 h; Potency, µM (doses to about 24.9 µM), inactives show at the top dose activity change, negative = inhibition, actives largely listed as inhibitors; hit rate 1.1% among 31,000; note: nearly all actives have a fitted effect of over 60% in size
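FRET cleavage of 2.5 uM peptide 2 by 150 nM CHIKV protease domain at pH 8.0 (Tris, Tween 20). Compounds at 7 concentrations (up to 25 uM) preincubated 15 min. Fluorescence read after 1 h at room temperature.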
CHIKV nsP2 cell: inhibits CHIKV nsP2 protease in cells; shares compounds with nsP2pro primary; cell-based CHIKV nsP2 protease reporter assay; Potency, µM (titrated, usually from 51.1 µM), without a hit: top-dose activity change, negative = inhibition, hits mostly inhibitors; hit rate 10% among 450; note: nearly all actives have a fitted effect of over 70% in size
NSP2 full ctr: inhibits full-length CHIKV NSP2 enzyme; AID 1964101; shares compounds with nsP2pro primary; hit rate 39% among 410; Potency, µM (doses to about 50.7 µM), inactives show top-dose activity change, negative = inhibition, actives largely listed as inhibitors; Full-length CHIKV NSP2 protease enzymatic counterscreen; note: nearly all actives have a fitted effect of over 65% in size
Furin counterscr: selectivity counter-screen for CHIKV nsP2 protease inhibitors: human furin | shares compounds with nsP2pro primary | Recombinant human furin enzymatic counterscreen, fluorogenic substrate | Potency, µM (highest dose often 50.6 µM), for the others: at the top dose activity change, negative = inhibition, actives largely listed as inhibitors | hit rate 6% among 410 | AID 1964102
nsP2 NS23 pep: selectivity test for CHIKV nsP2 protease inhibitors: endogenous NS2/3 peptide | shares compounds with nsP2pro primary | Purified CHIKV nsP2 protease, endogenous NS2/3 peptide cleavage | Potency, µM (titrated, usually from 51 µM), for inactives: top-dose activity change, negative = inhibition, usual class: inhibitors | hit rate 34% among 410 | AID 1964103; note: nearly all actives have a fitted effect of over 55% in size
Papain cs: papain protease inhibition, counterscreen for nsP2pro inhibitors; purified papain protease activity, enzymatic inhibition; Potency, µM (top dose mostly 51 µM), inactives show at the top dose activity change, negative = inhibition, actives largely listed as inhibitors; shares compounds with nsP2pro primary; AID 1964104; hit rate 5% among 410
nsP2pro conf qHTS: CHIKV nsP2 protease inhibition, confirmatory qHTS; shares compounds with nsP2pro primary; CHIKV nsP2 protease enzymatic activity, qHTS; Potency, µM (titrated, usually from 25.5 µM), inactives show at the highest dose activity change, negative = inhibition, usual class: inhibitors; hit rate 43% among 410; note: nearly all actives have a fitted effect of over 75% in size
HCV NS3 4A cs: HCV NS3/4A protease inhibition, counterscreen | Potency, µM (titrated, usually from 50.9 µM), usual class: inhibitors | AID 1964106 | shares compounds with nsP2pro primary | hit rate 20% among 410 | HCV NS3/4A protease biochemical counterscreen; note: nearly all actives have a fitted effect of over 55% in size
* = called active by the depositor; i = inactive; u = inconclusive; [ ] = dose if it differs, or a comment. Calls come from the whole dose curve. % is set by controls: 0 for no effect and ±100 for the full control effect; potency is the fitted concentration of half-maximal effect.

SMILES	nsP2pro primary	others
CC(=O)Nc1ccc(S(=O)(=O)Nc2ccc([N+](=O)[O-])cc2)cc1	-6%
Cc1cc(NS(=O)(=O)c2ccc(NC(=O)Cc3ccc(Cl)cc3Cl)cc2)no1	i
O=S(=O)(Nc1nccs1)c1ccc(NCc2cccc(F)c2O)cc1	i
Cc1cc2ncc(C(=O)N3CCN(c4ncccn4)CC3)cn2n1	0%[39.2 µM]
CC(C)CC(=O)N1CC(=O)Nc2ccc(F)cc2C1c1ccccc1 (stereo not drawn)	-28%
CCNC(=O)N[C@@H]1C=C[C@@H](c2c(C)nn(-c3ccc(C(C)(C)C)cc3)c2C)C1	-6%[39.2 µM]
O=C(Nc1ccccc1)N1CCC(N(C(=O)C2CC2)C2CCOCC2)CC1	-4%
C=C1C(=O)O[C@H]2C[C@@H](C)[C@@H]3CCC(=O)[C@@]3(C)C[C@H]12	-24%
O=C(Nc1cccc2c1cnn2-c1ccc(F)cc1)c1ccccn1	2%
CC(C)(C)c1ccc(CN2CC3(COCC2=O)CN(c2cnccn2)C3)cc1	i
COCC(=O)N[C@@H]1CCC[C@@H](C(=O)NC2CC2)CC(=O)N(C)C1	i
COc1ccccc1NC(=O)N1C[C@@H]2C[C@H](C1)c1c(/C=C/c3ccc(Cl)cc3)ccc(=O)n1C2	-10%
O=C(CCC1CCCC1)Nc1ccc(-c2nnc3n2CCCC3)cc1	5%
O=C(c1ccc(F)cc1)N1C[C@@H]2C[C@H](C1)c1ccc(NS(=O)(=O)Cc3ccccc3)c(=O)n1C2	13µM*
Cc1ccc(CNC(=O)c2nc(SCc3ccc(C)cc3)ncc2Cl)cc1	-23%
CCCC/C=C\CCCCCc1cc(=O)c2ccccc2n1C	-1%
COc1ccc(NC(=O)N2C[C@@H]3C[C@H](C2)c2c(NC(=O)CSC)ccc(=O)n2C3)cc1	-2%
CCOc1ccccc1NC(=O)C1=C(C)Nc2ncnn2C1c1sccc1C (stereo not drawn)	-15%
COC(=O)c1c(NC(=O)/C(C#N)=C/c2ccccc2)sc2c1C(C(=O)OC)CC2 (stereo not drawn)	0%
CCCSc1oc(-c2cccs2)nc1S(=O)(=O)c1ccc(C)cc1	-23%
O=C(c1cccs1)N1CCc2[nH]nc(-c3cccc(F)c3)c2C1	-12%
Cc1cc(C)cc(NC(=O)Cn2c(-c3cnccn3)nc(C)c(C)c2=O)c1	i
O=C(Nc1ccc(N2CCN(CCOc3ccc(Cl)cc3)CC2)c(C(=O)O)c1)c1ccc(F)cc1	3.5µM*	CHIKV nsP2 cell=2%;NSP2 full ctr=3.3µM*;Furin counterscr=u;nsP2 NS23 pep=8.2µM*;Papain cs=16%;nsP2pro conf qHTS=7.1µM*;HCV NS3 4A cs=2.1µM*
CCN1CCN(c2ncc3c(n2)CCN(Cc2cc(F)cc(F)c2)C3)CC1	-7%
O=C(C(c1ccccc1)c1ccccc1)N1CCN(CC(O)COc2cccc3ncccc23)CC1 (stereo not drawn)	1%
SMILES	nsP2pro primary	others
COc1ccc(-c2cc([C@H]3CN4CC[C@H]3C[C@@H]4CNC(=O)NC3CCCCC3)n(C)n2)cc1	12%
CC(C)CCN1CCC2(C1)C(=O)N(c1ccccc1)c1ccccc12 (stereo not drawn)	-2%
NCCCC(=O)N1CCC2(CC1)CN(C(=O)c1ccc(Cl)cc1)CCO2	-18%
Cc1cccc(C(=O)Nc2ccc(N3CC=C(c4ccccc4C)CC3)c(C(=O)O)c2)c1	9.5µM*	CHIKV nsP2 cell=30%;NSP2 full ctr=2.1µM*;Furin counterscr=u;nsP2 NS23 pep=7.3µM*;Papain cs=1%;nsP2pro conf qHTS=5µM*;HCV NS3 4A cs=1.6µM*
Cn1nnnc1SCCNCc1ccccc1OCc1ccccc1F	-23%
Cc1nnc2n1CCC(NC(=O)CCCc1c[nH]c3ccccc13)CC2 (stereo not drawn)	-9%
O=C1C(=Cc2cccnc2)C(=O)c2ccccc21	u	CHIKV nsP2 cell=-11%;NSP2 full ctr=u;Furin counterscr=-10%;nsP2 NS23 pep=18µM*;Papain cs=-7%;nsP2pro conf qHTS=5µM*;HCV NS3 4A cs=u
Cc1nn(-c2ccccn2)c(C)c1[C@@H]1C=C[C@@H](NC(=O)NC(C)C)C1	10µM*	CHIKV nsP2 cell=u;NSP2 full ctr=19µM*;Furin counterscr=-8%;nsP2 NS23 pep=u;Papain cs=-5%;nsP2pro conf qHTS=13µM*;HCV NS3 4A cs=13µM*
Cc1ccsc1C(=O)NC1CCN(c2cc(-c3ccc(F)cc3)[nH]n2)C1 (stereo not drawn)	i
C/C(=N\N=C(N)N)c1cc(NC(=O)CCCCCCCCC(=O)Nc2cc(/C(C)=N/N=C(N)N)cc(/C(C)=N/N=C(N)N)c2)cc(/C(C)=N/N=C(N)N)c1	5.6µM*	CHIKV nsP2 cell=71%;NSP2 full ctr=13µM*;Furin counterscr=12µM*;nsP2 NS23 pep=13µM*;Papain cs=-17%;nsP2pro conf qHTS=6.3µM*;HCV NS3 4A cs=12µM*
N#Cc1ccc(NC(=O)Nc2nnc(-c3ccncc3)s2)cc1Br	-10%
CCCNC(=O)CN1CCN(c2ccc(NC(=O)c3ccc(OC)cc3)cc2C(=O)O)CC1	4.5µM*	CHIKV nsP2 cell=u;NSP2 full ctr=4.1µM*;Furin counterscr=u;nsP2 NS23 pep=13µM*;Papain cs=2%;nsP2pro conf qHTS=7.1µM*;HCV NS3 4A cs=2.9µM*
CCC(C)/C=C(C)/C=C/C1=CC2=CC(=O)C(C)(O)C(OC(C)=O)C2CO1 (stereo not drawn)	-2%
COc1ccc(C(=O)N2CCOC3(CCN(C(=O)CCN)CC3)C2)cc1	-10%
O=C(NC[C@H]1O[C@@H](CC(=O)N2CCc3ccccc32)[C@H](O)[C@@H]1O)C1CC1	-8%[39.2 µM]
O=c1n(CC2CC2)nc2n1CCN(S(=O)(=O)Cc1ccccc1)CC2	-4%
COc1cccc2c1C(=O)c1c(O)c3c(c(O)c1C2=O)C[C@@](O)(C(=O)CO)C[C@@H]3O[C@H]1C[C@H](N)[C@H](OC2CCCCO2)[C@H](C)O1 (stereo partly drawn)	181%
CC[C@H](C)/C=C(C)/C=C/C1=CC2=CC(=O)[C@]3(C)OC(=O)[C@@H](C(C)=O)[C@@H]3C2=CO1	u	CHIKV nsP2 cell=2%[33.5 µM];NSP2 full ctr=u;Furin counterscr=-22%[33.5 µM];nsP2 NS23 pep=u;Papain cs=41%[33.5 µM];nsP2pro conf qHTS=u;HCV NS3 4A cs=i
CN1CC(=O)N(C2CCCNCC2)Cc2c1ncnc2N1CCCC1CO (stereo not drawn)	-29%

From PubChem BioAssay
